Results on twelve compounds are retold here after PubChem BioAssay (NCI).

The structures appear in SMILES notation. This is part of a sample that, as a whole, favours compounds with a hit. Of some 83,000 tested, about 20% had one in any assay.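 Results are percent growth after 48 hours of single-concentration exposure. 100 means growth as in untreated cells, lower positive values show inhibition; negative values down to -100 show cell death.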 A number with no mark means an inactive call. Calls of active or inactive are those of the source. Rule for the calls: active = growth percent below 10; inactive = the rest.

Some test systems named below: SK-MEL-2 melanoma; EKVX NSCLC; SN12C renal; UO-31 renal; TK-10 renal; ACHN renal; A498 renal; CCRF-CEM leukemia; MOLT-4 leukemia; SR leukemia.
Test in all cases: NCI-60 one-dose screen, 48 h (100 = growth as untreated, 0 = no growth, -100 = all killed)
Common to all, as to conditions: 10 µM unless noted

Regarding `COCCOC(=O)COc1ccc(OC)cc1`, the growth is 120% in the assay on SK-MEL-2 melanoma; 96.6% in the assay with EKVX NSCLC; 99.7% in the assay on SN12C renal; 88.9% in the assay on UO-31 renal; 108% in the assay with TK-10 renal; 106% in the assay with ACHN renal. Besides, the growth in the assay on A498 renal was 88.2%; in the assay with CCRF-CEM leukemia, 104%; with MOLT-4 leukemia, 90.7%; in the assay on SR leukemia, 88.2%.
With `O=CN1N=C(c2ccc(Cl)cc2)CC1c1cccc(Nc2ccnc3cc(C(F)(F)F)ccc23)c1` (stereo not given), the growth with SK-MEL-2 melanoma is 58%; in the assay with EKVX NSCLC, 58.7%; with SN12C renal it was 87.7%; in the assay on UO-31 renal it was 48.5%; in the assay with TK-10 renal it was 71%; in the assay with ACHN renal, 61.2%. Moreover, the growth was 58.6% in the assay on A498 renal, 51.7% in the assay with CCRF-CEM leukemia, 33.8% with MOLT-4 leukemia and 30% with SR leukemia.
As for `Cc1nc2sc(C(=O)Nc3ccccc3Cl)c(N)c2cc1C(C)O` (stereo not given), the growth is 75% in the assay on SK-MEL-2 melanoma; 89% in the assay with EKVX NSCLC; 89.4% in the assay with SN12C renal; 96.3% in the assay on UO-31 renal; 81.7% in the assay with TK-10 renal; 96.2% in the assay with ACHN renal. Besides, the growth with A498 renal was 70.7%; in the assay with CCRF-CEM leukemia it was 79.5%; in the assay with MOLT-4 leukemia it was 64%; in the assay with SR leukemia, 33.2%.
For `COc1cc(C(=O)N2CCN(c3ccccc3OC)CC2)c(NC(=O)c2cnccn2)cc1OCc1ccccc1`, the growth in the assay on SK-MEL-2 melanoma was 85.7%; with EKVX NSCLC it was 57.2%; in the assay with SN12C renal it was 88.6%; in the assay with UO-31 renal, 39%; in the assay on TK-10 renal, 102%; with ACHN renal, 92.5%. In addition, the growth was 84.9% with A498 renal, -44% (active) in the assay with CCRF-CEM leukemia, 52.4% in the assay on MOLT-4 leukemia and 60.7% in the assay with SR leukemia.
In the case of `CCC1S/C(=N\N=C(/C)c2ccc[nH]2)N(c2ccccc2)C1=O` (stereo not given), the growth with SK-MEL-2 melanoma is 124%; in the assay with EKVX NSCLC, 116%; in the assay on SN12C renal, 116%; in the assay on UO-31 renal, 43%; in the assay with TK-10 renal it was 83.5%; with ACHN renal, 102%. Also, the growth was 112% with A498 renal, -86.5% (active) with CCRF-CEM leukemia, -50% (active) in the assay on MOLT-4 leukemia and 32.5% with SR leukemia.
Take `CCOC(=O)C1=C(C)n2nc(CC#N)c(C#N)c2NC1c1ccc(Cl)cc1` (stereo not given): the growth is 105% in the assay on SK-MEL-2 melanoma; 89% in the assay with EKVX NSCLC; 96.6% in the assay on SN12C renal; 73.3% in the assay with UO-31 renal; 123% in the assay with TK-10 renal; 90.8% in the assay on ACHN renal. Besides, the growth with A498 renal was 98.6%; in the assay on CCRF-CEM leukemia, 96.4%; with MOLT-4 leukemia it was 104%; in the assay with SR leukemia, 101%.
In the case of `COc1ccc(-c2cc(C(=O)N3N=C(c4ccc(N)cc4)CC3c3ccc(OC)cc3)c3cc(OC)ccc3n2)cc1` (stereo not given), the growth in the assay with SK-MEL-2 melanoma was 64.5%; in the assay with EKVX NSCLC, 68.9%; in the assay on SN12C renal, 61.8%; with UO-31 renal it was 56.6%; in the assay with TK-10 renal it was 93.8%; in the assay with ACHN renal, 54.5%. For the same compound, the growth in the assay on A498 renal was 71.3%; with CCRF-CEM leukemia, 63.3%; in the assay on MOLT-4 leukemia, 54.5%; in the assay on SR leukemia, 19.4%.
Consider `C=C(C)[C@@H]1CC[C@]2(C(N)=O)CC[C@]3(C)[C@H](CC[C@@H]4[C@@]5(C)CCCNC(C)(C)[C@@H]5CC[C@]43C)[C@@H]12`, for which the growth in the assay with SK-MEL-2 melanoma is 105%; with EKVX NSCLC, 87.5%; in the assay on SN12C renal, 77.7%; with UO-31 renal it was 84.4%; with TK-10 renal it was 107%; in the assay with ACHN renal, 88.9%. Besides, the growth was 99% with A498 renal, 52.5% with CCRF-CEM leukemia, 48.9% with MOLT-4 leukemia and 3% (active) in the assay on SR leukemia.
With `COC(=O)CCc1cc(O)c2c(c1)[C@@H](C(=O)OC)[C@H](c1ccc(O)c(O)c1)O2`, the growth is 47.8% with SK-MEL-2 melanoma; 87.7% with EKVX NSCLC; 95.1% in the assay on SN12C renal; 67.7% with UO-31 renal; 90.6% with TK-10 renal; 98.2% in the assay on ACHN renal. Moreover, the growth is 98% in the assay on A498 renal, 53.6% with CCRF-CEM leukemia, 47.7% in the assay on MOLT-4 leukemia and 36% with SR leukemia.
In the case of `O=C1Nc2ccc(Cl)cc2/C1=N/c1nc(-c2ccc(Cl)cc2)cs1`, the growth in the assay with SK-MEL-2 melanoma was -2.56% (active); in the assay with EKVX NSCLC, 25.6%; with SN12C renal, 17.3%; in the assay with UO-31 renal, 24.6%; in the assay with TK-10 renal it was -15.5% (active); with ACHN renal, 11.9%. Also, the growth in the assay on A498 renal was -2.57% (active); with CCRF-CEM leukemia, 8.26% (active); with MOLT-4 leukemia, 2.22% (active); in the assay on SR leukemia, 3.05% (active).
Consider `COC(=O)/C=C/c1cc(OC(C)=O)c2c(c1)C(C(=O)OC)C(c1ccc(OC(C)=O)c(OC(C)=O)c1)O2` (stereo not given), for which the growth is 25% in the assay on SK-MEL-2 melanoma; 44.4% in the assay on EKVX NSCLC; 23.6% in the assay with SN12C renal; 35.2% with UO-31 renal; 44.7% in the assay with TK-10 renal; 34.4% in the assay on ACHN renal. The growth with A498 renal is 3.78% (active); in the assay on CCRF-CEM leukemia it was 9.72% (active); with MOLT-4 leukemia, 15.3%; in the assay on SR leukemia, 8.61% (active).
With `CC(=O)c1c(OCC#N)ccc2c(C)cc(=O)oc12`, the growth in the assay on SK-MEL-2 melanoma is 95.6%; with EKVX NSCLC, 105%; in the assay on SN12C renal it was 102%; in the assay on UO-31 renal, 114%; in the assay on TK-10 renal it was 118%; in the assay on ACHN renal it was 99.8%. The growth with A498 renal was 101%; with CCRF-CEM leukemia, 105%; in the assay with MOLT-4 leukemia it was 101%; in the assay with SR leukemia, 87.1%.
